PubChem BioAssay (Tox21)
Records with an inconclusive call do not appear. The source made the active and inactive calls. Unless noted, calls come from the whole dose curve.

Legend:
[1] = Nuclear factor erythroid 2-related factor 2/antioxidant responsive element (Nrf2/ARE) small molecule agonists: qHTS cell viability counter screen in human keratinocytes (AID 1919968; active = well fitted curve in the direction sought with a large enough effect in the repeat runs; an effect the other way counts as inactive or inconclusive; note: nearly all actives have a fitted effect of over 55% in size)
Method in brief: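 Fluorescence read-out from CellTiter-Fluor after 1 h at 37 C. Wells held HaCaT-derived ARE-luciferase reporter cells (1,500/well) treated 23 h with DMSO-dissolved compounds. Run in the same wells as the luciferase agonist read.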

[2] = biological target: Gonadotropin-releasing hormone receptor (Homo sapiens) (UniProt P30968); test: Human gonadotropin-releasing hormone receptor (GnRHR) small molecule agonists, calcium flux assay in GnRHR-HEK293 cells (AID 1920063); note: nearly all actives have a fitted effect of over 35% in size
Method in brief: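 Calcium-dye fluorescence, Ex/Em=480/540, recorded every 1 sec over 3 min after compound addition to GnRHR-HEK293 cells. Cells had been seeded 18 hours earlier and dye-loaded for 1 hour at 37 C. Fifteen concentrations, triplicates.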

[3] = biological target: KiSS-1 receptor (Homo sapiens) (UniProt Q969F8); test: Human kisspeptin (KISS1R) small molecule agonists, calcium flux assay in KISS1R-HEK293 cells (AID 1920064; active = well fitted curve in the direction sought with a large enough effect in the repeat runs; an effect the other way counts as inactive or inconclusive)
Method in brief: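 Calcium flux read-out: kinetic fluorescence at Ex/Em=480/540, 1 s intervals over 3 min, after pin-tool compound addition to dye-loaded KISS1R-HEK293 cells. Fifteen concentrations, triplicates.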

[4] = G protein-coupled receptor (GPCR) small molecule agonists, calcium flux assay: HEK293 wild type cell line counter screen (AID 1920065)
Method in brief: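 Agonist mode; 18 h seeding at 37 C, 1 h dye load at 37 C; compounds pinned from DMSO, ATP as positive control; kinetic fluorescence 480/540 nm, 3 min, 1 s reads; 15 concentrations, triplicate.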

[5] = p53 small molecule agonists, cell-based qHTS assay with human liver microsomes (AID 1963577);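 note: p53 response element beta-lactamase reporter cells with liver microsomes plus NADPH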
Method in brief: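 16 h, 37 C exposure of p53RE-bla cells to compounds with human liver microsomes and NADPH (0.5 mg/mL final each); detection via LiveBLAzer mixture, 2 h dark at room temperature.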

[6] = p53 small molecule agonists, cell-based qHTS assay with human liver microsomes: qHTS cell viability counter screen (AID 1963579); note: nearly all actives have a fitted effect of over 45% in size
Method in brief: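 In this multiplexed counter screen, the reporter plates were subsequently treated with CellTiter-Glo so that cell viability, reflected by luminescence, could be recorded for p53RE-bla cells dosed 16 h with compounds under microsomal activation (HLM and NADPH).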

[7] = p53 small molecule agonists, cell-based qHTS assay with rat liver microsomes: qHTS cell viability counter screen (AID 1963580); note: nearly all actives have a fitted effect of over 45% in size
Method in brief: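 Counter screen for cytotoxicity under metabolic activation: rat liver microsomes and NADPH, 0.5 mg/mL final each, added with compounds to p53RE-bla HCT-116 cells; 16 h at 37 C, then ATP luminescence read.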

[8] = p53 small molecule agonists, cell-based qHTS assay: qHTS cell viability counter screen (AID 1963581); note: nearly all actives have a fitted effect of over 45% in size
Method in brief: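 Cytotoxicity read-out: ATP-based luminescence (CellTiter-Glo, 30 min RT) measured in the same wells as the p53 reporter assay, HCT-116 p53RE-bla cells, 16 h compound exposure at 37 C.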

[9] = p53 small molecule agonists, cell-based qHTS assay (AID 1963582; active = well fitted activation curve with a large enough effect in the signal ratio in the repeat runs, not every such curve was filed as active; the % refers to the signal ratio)
Method in brief: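 Fluorescence intensity read-out of a beta-lactamase reporter under a p53 response element. Cells were exposed to DMSO-dissolved compounds for 16 h at 37 C, then developed with FRET substrate for 2 h at RT.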

[10] = biological target: 5-hydroxytryptamine receptor 2A (Homo sapiens) (UniProt P28223); test: 5-hydroxytryptamine receptor 2A (HTR2A) small molecule antagonists, cell-based qHTS assay (AID 1963586); note: nearly all actives have a fitted effect of over 45% in size
Method in brief: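 CHO cells stably expressing human HTR2A were plated for 18 h at 37 C, then loaded with calcium dye for 1 h. Compounds were preincubated 5 min at room temperature before DOI (4 nM solution) was added. Kinetic fluorescence was read for 3 min.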

[11] = biological target: 5-hydroxytryptamine receptor 2A (Homo sapiens) (UniProt P28223); test: 5-hydroxytryptamine receptor 2A (HTR2A) small molecule agonists, cell-based qHTS assay (AID 1963587); note: nearly all actives have a fitted effect of over 30% in size
Method in brief: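 HTR2A-CHO cells, plated 18 h at 37 C/5% CO2, dye-loaded 1 h at 37 C; compounds in DMSO added by pin tool (agonist mode). Intracellular calcium flux read as kinetic fluorescence on FDSS over 2 min at 1 s intervals.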

[12] = biological target: Muscarinic acetylcholine receptor M1 (Homo sapiens) (UniProt P11229); test: Cholinergic receptor muscarinic 1 (CHRM1) small molecule antagonists, cell-based qHTS assay (AID 1963588); note: nearly all actives have a fitted effect of over 40% in size
Method in brief: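 Compounds were tested at 15 concentrations in three independent runs. Dye-loaded CHRM1-CHO cells were exposed 5 min at room temperature before stimulation by acetylcholine added at 50nM. Intracellular calcium was read kinetically on FDSS for 3 min.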

[13] = biological target: Muscarinic acetylcholine receptor M1 (Homo sapiens) (UniProt P11229); test: Cholinergic receptor muscarinic 1 (CHRM1) small molecule agonists, cell-based qHTS assay (AID 1963589); note: nearly all actives have a fitted effect of over 35% in size
Method in brief: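 Calcium flux read-out: kinetic fluorescence at 1 sec intervals after pin-tool compound addition to dye-loaded CHRM1-CHO cells (human M1). Agonist mode; 15 concentrations tested in triplicate independent runs.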

[14] = cAMP Responsive Elements (CRE) small molecule antagonists, cell-based qHTS assay (AID 1963591; active = well fitted inhibition curve with a large enough effect in the signal ratio in the repeat runs, not every such curve was filed as active; the % refers to the signal ratio)
Method in brief: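 HEK293T CRE-bla; 18 h preincubation; compound pin-transfer; NKH477 0.25 uM final, 3 h, 37 C; LiveBLAzer FRET substrate 2 h RT.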

[15] = biological target: Beta-2 adrenergic receptor (Homo sapiens) (UniProt P07550); test: Adrenergic beta2 receptor (ADRB2) small molecule antagonists, cell-based qHTS assay (AID 1963592); note: series mostly up to about 92 µM; nearly all actives have a fitted effect of over 50% in size
Method in brief: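 Assay format: CHO-ADRB2 cells, 18-20hr seeding at 37C/5% CO2, then compound plus 1nM isoproterenol agonist mix for 0.5hr RT. Homogeneous time-resolved fluorescence cAMP detection after 1hr, expressed as 665/615 nm ratio.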

[16] = biological target: Beta-2 adrenergic receptor (Homo sapiens) (UniProt P07550); test: Adrenergic beta2 receptor (ADRB2) small molecule agonists, cell-based qHTS assay (AID 1963593);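 note: CHO cells stably overexpressing human ADRB2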
Method in brief: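 CHO cells stably over-expressing ADRB2 were plated overnight at 37C, then dosed with compounds plus a stimulation mix containing 100uM IBMX and 25uM Ro-20-1724 for 0.5hr at room temperature. cAMP was measured by HTRF competition, 1hr.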

[17] = biological target: D(2) dopamine receptor (Homo sapiens) (UniProt P14416); test: Dopamine D2 receptor (DRD2) small molecule agonists, cell-based qHTS assay (AID 1963594); note: nearly all actives have a fitted effect of over 35% in size
Method in brief: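 HEK293 cells stably expressing DRD2 were cultured 24 h at 37 C, then given Ro20-1724 (0.1 mM final) and compounds for 10 min at room temperature. NKH477 (200nM) was then added for 30 min. cAMP was read by HTRF.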

[18] = biological target: D(2) dopamine receptor (Homo sapiens) (UniProt P14416); test: Dopamine D2 receptor (DRD2) small molecule antagonists, cell-based qHTS assay (AID 1963595; active = well fitted inhibition curve with a large enough effect in the signal ratio in the repeat runs, with a control signal flat; the % refers to the signal ratio)
Method in brief: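 HEK293 cells stably expressing DRD2 were preincubated with 0.1 mM Ro20-1724, then with compound for 10 min at room temperature. Cells were stimulated with 200 nM NKH477 plus 12 nM quinpirole for 30 min, and cAMP was read by HTRF.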

[19] = cAMP Responsive Elements (CRE) small molecule agonists, cell-based qHTS assay (AID 1963590)
Method in brief: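 Beta-lactamase reporter readout: LiveBLAzer B/G FRET substrate, 2 h at room temperature, added after 3 h compound treatment of CRE-bla HEK 293T cells at 37 C/5% CO2.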

[20] = p53 small molecule agonists, cell-based qHTS assay with rat liver microsomes (AID 1963578)
Method in brief: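 With rat liver microsomes and NADPH present (0.5 mg/mL final each), p53RE-bla cells are treated with compound for 16 h at 37 C. LiveBLAzer detection mixture is then applied for 2 h at room temperature in the dark.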

Measured: Potency

Sequence of Gonadotropin-releasing hormone receptor (Homo sapiens) (P30968 whole entry, looked up): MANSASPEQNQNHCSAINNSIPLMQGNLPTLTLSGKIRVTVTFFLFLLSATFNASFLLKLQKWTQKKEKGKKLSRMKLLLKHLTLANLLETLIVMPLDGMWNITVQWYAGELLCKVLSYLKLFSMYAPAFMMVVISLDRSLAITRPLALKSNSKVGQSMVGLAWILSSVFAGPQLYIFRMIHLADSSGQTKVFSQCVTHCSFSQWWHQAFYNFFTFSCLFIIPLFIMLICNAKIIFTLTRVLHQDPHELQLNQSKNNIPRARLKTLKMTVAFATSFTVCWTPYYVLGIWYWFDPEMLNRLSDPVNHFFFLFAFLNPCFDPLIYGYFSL
Sequence of 5-hydroxytryptamine receptor 2A (Homo sapiens) (P28223 whole entry, looked up): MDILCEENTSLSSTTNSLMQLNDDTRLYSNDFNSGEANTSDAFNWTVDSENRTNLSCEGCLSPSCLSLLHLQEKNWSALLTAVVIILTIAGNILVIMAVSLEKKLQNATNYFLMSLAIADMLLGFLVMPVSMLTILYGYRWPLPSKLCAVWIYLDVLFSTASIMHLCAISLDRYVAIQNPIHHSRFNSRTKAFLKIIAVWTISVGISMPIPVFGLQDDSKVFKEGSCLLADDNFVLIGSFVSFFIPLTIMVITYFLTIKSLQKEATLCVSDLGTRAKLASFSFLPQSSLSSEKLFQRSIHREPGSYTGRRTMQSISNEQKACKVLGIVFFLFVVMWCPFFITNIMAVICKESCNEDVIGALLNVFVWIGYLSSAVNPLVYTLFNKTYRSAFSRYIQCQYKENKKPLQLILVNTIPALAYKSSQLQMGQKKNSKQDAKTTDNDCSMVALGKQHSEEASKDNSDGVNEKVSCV
Sequence of Beta-2 adrenergic receptor (Homo sapiens) (P07550 whole entry, looked up): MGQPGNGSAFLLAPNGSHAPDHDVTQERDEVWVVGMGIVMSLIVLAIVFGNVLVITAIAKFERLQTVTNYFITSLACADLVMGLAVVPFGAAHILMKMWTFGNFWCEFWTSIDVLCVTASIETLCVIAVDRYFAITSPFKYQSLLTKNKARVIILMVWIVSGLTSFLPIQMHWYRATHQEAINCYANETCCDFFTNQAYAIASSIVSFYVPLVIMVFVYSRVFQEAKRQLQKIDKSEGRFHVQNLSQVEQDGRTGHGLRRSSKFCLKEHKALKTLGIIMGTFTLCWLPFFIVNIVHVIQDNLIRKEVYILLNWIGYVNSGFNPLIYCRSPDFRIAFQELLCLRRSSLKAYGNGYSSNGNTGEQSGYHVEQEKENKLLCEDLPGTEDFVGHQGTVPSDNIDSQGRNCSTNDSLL
Sequence of D(2) dopamine receptor (Homo sapiens) (P14416 whole entry, looked up): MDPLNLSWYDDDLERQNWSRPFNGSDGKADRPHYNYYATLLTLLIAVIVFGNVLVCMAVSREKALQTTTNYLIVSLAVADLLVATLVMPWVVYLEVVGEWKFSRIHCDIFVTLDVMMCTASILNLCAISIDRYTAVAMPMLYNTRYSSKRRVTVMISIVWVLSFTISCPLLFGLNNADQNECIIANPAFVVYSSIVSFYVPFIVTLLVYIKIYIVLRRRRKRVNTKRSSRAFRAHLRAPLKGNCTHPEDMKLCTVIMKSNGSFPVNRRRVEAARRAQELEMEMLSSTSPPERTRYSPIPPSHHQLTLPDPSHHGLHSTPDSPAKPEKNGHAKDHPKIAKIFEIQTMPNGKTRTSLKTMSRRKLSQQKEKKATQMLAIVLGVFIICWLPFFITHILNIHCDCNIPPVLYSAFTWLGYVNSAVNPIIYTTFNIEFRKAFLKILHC
Sequence of Muscarinic acetylcholine receptor M1 (Homo sapiens) (P11229 whole entry, looked up): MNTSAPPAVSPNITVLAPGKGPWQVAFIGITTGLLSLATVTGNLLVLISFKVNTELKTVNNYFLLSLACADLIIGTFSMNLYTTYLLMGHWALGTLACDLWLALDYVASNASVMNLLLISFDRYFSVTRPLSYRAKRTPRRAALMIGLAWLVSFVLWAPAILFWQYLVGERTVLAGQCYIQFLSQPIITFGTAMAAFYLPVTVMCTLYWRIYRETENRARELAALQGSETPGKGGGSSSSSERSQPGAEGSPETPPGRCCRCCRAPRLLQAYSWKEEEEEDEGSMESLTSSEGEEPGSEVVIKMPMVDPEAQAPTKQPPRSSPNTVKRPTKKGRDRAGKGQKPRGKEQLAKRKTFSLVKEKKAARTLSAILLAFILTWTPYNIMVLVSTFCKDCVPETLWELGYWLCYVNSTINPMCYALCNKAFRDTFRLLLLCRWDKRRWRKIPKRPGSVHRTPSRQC
Sequence of KiSS-1 receptor (Homo sapiens) (Q969F8 whole entry, looked up): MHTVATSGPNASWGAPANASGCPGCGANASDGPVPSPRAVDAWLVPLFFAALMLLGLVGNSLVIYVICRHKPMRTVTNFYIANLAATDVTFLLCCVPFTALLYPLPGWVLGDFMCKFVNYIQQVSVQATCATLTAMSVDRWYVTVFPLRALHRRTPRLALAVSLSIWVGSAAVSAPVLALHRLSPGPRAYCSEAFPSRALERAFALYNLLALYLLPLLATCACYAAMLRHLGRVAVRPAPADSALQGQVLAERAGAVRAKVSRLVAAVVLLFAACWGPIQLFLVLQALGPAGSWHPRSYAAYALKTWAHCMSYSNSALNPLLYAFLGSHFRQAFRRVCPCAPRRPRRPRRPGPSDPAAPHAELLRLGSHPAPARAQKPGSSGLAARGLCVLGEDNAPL

CN(C)C(=O)Nc1cccc(C(F)(F)F)c1
not listed: [19] | [20]
inactive: all other assays above

Cl/C=C\C[N+]12CN3CN(CN(C3)C1)C2
not listed: [10] | [19] | [20]
inactive: all other assays above

O=C(O)CF
not listed: [5] | [9] | [15] | [16] | [20]
inactive: all other assays above

CCn1cc[n+](C)c1C
not listed: [5] | [9] | [11] | [20]
inactive: all other assays above

O=C(O)C(F)(F)C(F)(F)C(F)(F)C(F)(F)C(F)(F)C(F)(F)F
not listed: [9] | [10] | [13] | [15] | [16] | [18]
inactive: all other assays above

C#CCOC(C(=O)OCCN(C)C)(c1ccccc1)c1ccccc1
not listed: [8] | [14] | [16]
inactive: all other assays above

CCOC(=O)C(c1c(O)c2ccccc2oc1=O)c1c(O)c2ccccc2oc1=O
not listed: [3] | [6] | [9] | [10] | [11] | [16] | [18]
inactive: all other assays above

CN(C)CCc1ccc(O)cc1
not listed: [3] | [15] | [18]
inactive: all other assays above

CON(C)C(=O)Nc1ccc(Cl)c(Cl)c1
not listed: [2] | [6] | [15]
inactive: all other assays above

CC(C)(C)C(=O)CCl
not listed: [3] | [12]
inactive: all other assays above

O=C(O)C(Cl)Br (centres undefined)
not listed: [2] | [3] | [16]
inactive: all other assays above

c1ccoc1
not listed: [1]
inactive: all other assays above

OCCCCO
not listed: [2] | [6] | [7] | [18]
inactive: all other assays above

Cc1coc2c1CCC(C)C2 (centres undefined)
not listed: [2] | [8] | [16]
inactive: all other assays above

CC[n+]1ccccc1
not listed: [2] | [5] | [7] | [9] | [12] | [20]
inactive: all other assays above

CC(=O)C1CCOC1=O (centres undefined)
not listed: [4]
inactive: all other assays above
